Source: PubChem BioAssay (several laboratories)
Rows were chosen to be rich in hits. Some 1.5% of all compounds tested hit in one or more screens of this group.
MEX-5 binding: C. elegans MEX-5 TCR-2 RNA binding activity. actives 0.38% (n = 300,000). MEX-5/FITC-TCR2 RNA binding, fluorescence polarization; stronger effect = lower value. activity score (negative = inhibition of binding), % at 10 µM. Q9XUB2;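 active = inhibition past about -25% in most replicates, and total fluorescence under double the plate's negative control median, limit read from the data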
EBV gp42 inh: inhibitors of Epstein-Barr virus glycoprotein 42 | Q1HVG2 | Fluorescence polarization binding assay, mP read-out | inhibition, % (tested at 21.74 µM) | actives 0.42% (n = 220,000) | AID 1085; in the data active = inhibition above about 50%
eLon inh: inhibits E. coli Lon protease; AID 602123; inhibition, % at 7.94 µM; actives 0.42% (n = 360,000); P0A9M0; purified E. coli Lon protease, fluorescence polarization; in the data active = inhibition above about 13%, passing the limit was not always enough
Target sequence (P0A9M0 whole entry, looked up): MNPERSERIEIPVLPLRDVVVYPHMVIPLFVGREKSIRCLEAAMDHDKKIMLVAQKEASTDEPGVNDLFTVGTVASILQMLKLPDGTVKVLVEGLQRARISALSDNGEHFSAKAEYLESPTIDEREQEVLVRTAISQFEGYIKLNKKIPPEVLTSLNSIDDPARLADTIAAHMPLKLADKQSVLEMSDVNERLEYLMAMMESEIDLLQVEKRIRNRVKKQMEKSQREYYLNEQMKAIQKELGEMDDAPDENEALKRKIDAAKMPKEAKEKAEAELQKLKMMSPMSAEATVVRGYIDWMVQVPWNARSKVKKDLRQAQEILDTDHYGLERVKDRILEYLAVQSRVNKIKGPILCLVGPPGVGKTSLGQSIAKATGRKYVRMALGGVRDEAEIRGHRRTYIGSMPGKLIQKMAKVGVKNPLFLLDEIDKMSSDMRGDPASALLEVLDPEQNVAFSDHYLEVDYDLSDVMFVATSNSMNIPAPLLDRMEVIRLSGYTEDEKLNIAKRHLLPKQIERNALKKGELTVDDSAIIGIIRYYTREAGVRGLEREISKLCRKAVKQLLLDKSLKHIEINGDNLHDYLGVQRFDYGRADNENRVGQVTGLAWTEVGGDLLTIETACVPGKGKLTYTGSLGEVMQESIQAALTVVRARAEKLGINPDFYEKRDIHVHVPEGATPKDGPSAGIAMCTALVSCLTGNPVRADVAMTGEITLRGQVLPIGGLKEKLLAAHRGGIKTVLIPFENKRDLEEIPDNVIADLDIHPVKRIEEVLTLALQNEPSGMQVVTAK
BCLXL inh: blocks human Bcl-xL binding to Bim BH3 peptide | Q07817 | GST-Bcl-xL / FITC-Bim BH3 peptide fluorescence polarization | inhibition, % at 10.9 µM | actives 0.7% (n = 320,000);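 active = inhibition above the mean of all tested compounds plus 3 SD, cutoff set per campaign, cut at about 30% in these data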;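 note: inhibitors lower millipolarization by displacing the labeled peptide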
MCL1 BIM primary: inhibitors of human MCL1 binding to BIM-BH3 peptide | inhibition, % at 10.9 µM | Q07820 | AID 2057 | actives 0.68% (n = 320,000) | GST-MCL1 / FITC-Bim-BH3 fluorescence polarization;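 active = inhibition above the mean inhibition of all tested compounds plus 3 SD, set per campaign, cut at about 40% in these data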;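 note: higher means more loss of mP so more displacement of Bim peptide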
GLD-1 RNA inh: GLD-1-TGE RNA interaction inhibition (C. elegans) | Q17339 | purified GLD-1 + fluorescein TGE RNA, fluorescence polarization | inhibition, % at 5.96 µM | actives 0.44% (n = 320,000) | AID 2280;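 active = percent inhibition above a per-plate cutoff, the plate mean of test compounds plus 3 SD, cut at about 30% in these data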
A number is an active result; - = inactive; ? = inconclusive; . = no result given; + = active, no number.

SMILES	MEX-5 binding	EBV gp42 inh	eLon inh	BCLXL inh	MCL1 BIM primary	GLD-1 RNA inh
CCOC(=O)c1c(/N=C/c2ccc(O)cc2O)sc2c1CCC2	-	-	.	-	-	33
CCc1nc2ccc(C(=O)N3CCN(c4ccccc4)CC3)cn2c1N(C)CCC(C)C	.	.	-	.	.	.
COc1ccc(C(=O)N(C)C2CCCN(Cc3ccccc3F)C2)cc1OC (centres undefined)	-	.	-	-	-	-
CC(C)OCCCn1c(-c2ccco2)nc2nc3ccccc3nc21	.	-	-	35	-	-
O=C1ON=C(c2ccccc2)/C1=C/c1ccco1	-	-	-	-	-	-
CC1(C(=O)NCC2CC2)CCN1C(=O)C1(c2ccc(Cl)cc2)CC1 (centres undefined)	.	.	-	.	.	.
COc1cc2c3nnc(-c4ccccc4)c-3cn(Cc3ccccc3F)c2cc1OC	-59	-	.	-	-	-
Cc1cc(NC(=O)CCC(=O)N(CC(=O)NC2CCCC2)c2ccc(Cl)cc2)no1	-	.	-	-	-	-
Cc1ccc2c(c1)C(c1ccc(F)cc1)N(C(=O)c1ccccc1Br)CC(=O)N2 (centres undefined)	-	.	-	-	-	-
CC(C)Cc1nn2c(N)c(/C=C3\C=Nc4ccccc43)c(=O)nc2s1	-46	-	-	-	-	-
CN(Cc1ccccc1F)C(=O)CN1C(=O)NC2(CCc3ccccc32)C1=O (centres undefined)	.	.	-	.	.	.
COc1ccccc1C(=O)Nc1ccnn1C1CCN(C(=O)C2CCOC2)CC1 (centres undefined)	-	.	-	-	-	-
CCN1CCN(CCC(=O)Nc2cccc(C)c2)CC1	-	.	-	32	-	-
Oc1c(Br)cc(Br)c(/C=N/n2c(-c3ccccc3)n[nH]c2=S)c1Br	-37	.	-	-	-	-
O=C(NCc1ccco1)c1cccc2c1C(=O)c1ccc(N3CCCC3)cc1S2(=O)=O	.	.	-	.	.	31
O=C(c1ccco1)N1CCN(C(=O)c2cc(-c3ccccn3)nc3ccc(Cl)cc23)CC1	-	-	-	40	-	-
CC(C)Nc1nc(Cl)nc(N(C#N)CN2C(=O)c3ccccc3S2(=O)=O)n1	-	52	-	-	-	-
CCOC(=O)C1C(=O)C=C(/C=C/c2ccc(N(C)C)cc2)CC1c1ccccc1 (centres undefined)	?	103	-	-	-	-
S=C(Nc1ccc2nsnc2c1)N1CCCCCC1	-	-	-	32	-	-
Cc1cc(-c2csc(NC(=O)c3ccc(C#N)cc3)n2)c(C)n1Cc1ccccc1	-	-	-	-	-	-
COC(=O)C1=NN(C(=O)c2ccc(C)cc2)C(O)(c2ccc(Cl)cc2)C1 (centres undefined)	-40	-	.	-	-	-
CC(C)C(=O)Nc1cccc(COc2ccccc2CN(Cc2ccccc2)C(=O)OC(C)(C)C)c1	.	.	-	.	.	.
COc1cc2c(cc1OC)-c1c(OC)c(OC)cc3ccnc(c13)C2=O	-57	-	-	-	-	-
CN(C)c1ncnc2c1NC1=C(S2)C(=NCCCC(=O)O)CC(C)(C)C1	-	-	-	32	-	-
Cc1ccc(CNC(=O)c2cccc3c2C(=O)c2ccc(N4CCCCC4)cc2S3(=O)=O)cc1	.	.	-	-	-	71
SMILES	MEX-5 binding	EBV gp42 inh	eLon inh	BCLXL inh	MCL1 BIM primary	GLD-1 RNA inh
COc1ccccc1CNC(=O)C(=O)NCC1OCCCN1S(=O)(=O)c1ccc(F)cc1C (centres undefined)	-	.	-	-	-	-
CCCN1CC=C2C(C#N)=C(N)C(C#N)(C#N)C(c3cccc(OC)c3OC)C2C1 (centres undefined)	-67	75	-	129	140	104
CCN1/C(=C/c2ccc3cc(C)ccc3[n+]2C)Sc2ccc3sccc3c21	.	+	-	.	.	.
CC(NC(=O)CN1C(=O)NC2(CCCCCC2)C1=O)c1ccccc1Cl (centres undefined)	.	.	-	-	-	-
CCN(CC)C(=O)Cn1c(C)c(/C=C/c2cc[n+](C)cc2)c2ccccc21	?	.	-	-	-	60
CCC(C)[C@H](NC(=O)NCCC1=CCCCC1)C(=O)OC (some centres undefined)	-	-	-	-	-	-
Cc1nc(S(=O)(=O)N(C)c2ccccc2)c(C#N)c(C)c1Cl	-	-	-	31	-	-
Cc1ccccc1OCCNc1cc(N2CCN(CCO)CC2)ccc1[N+](=O)[O-]	-	-	-	-	-	-
CC1=Nc2ccc(C)c3nc(C)cc(c23)N1c1ccc(C)cc1	-	-	-	-	-	-
Cc1cc(C)c(C2=CC(c3ccccc3)n3ncnc3N2)cc1C (centres undefined)	-	.	.	-	-	-
Cn1c(N=Nc2ccc(N3CCOCC3)cc2)[n+](C)c2ccccc21	-31	-	-	.	.	.
CCOc1ccc(C2C=C(c3ccccc3)Nc3ncnn32)cc1 (centres undefined)	-	-	.	46	46	37
CC(=O)Nc1nonc1NC(=O)CSc1ccccn1	-	-	-	-	-	83
CC(OC(=O)Nc1ccccc1)C(=O)OC1CCCCC1 (centres undefined)	.	.	-	.	.	.
O=C(Nc1ccn(CCCNCc2ccccn2)c(=O)n1)OCc1ccccc1	.	.	-	.	.	.
CN(C)c1ccc(-c2nnc(-c3ccc(S(=O)(=O)C(F)F)cc3)o2)cc1	-34	-	-	-	-	-
CCOc1ccc(C(=O)C[n+]2cccc3cc(C)ccc32)cc1	-	.	-	35	45	-
Cc1nn(-c2ccccc2)c(N2CCCC2)c1/C=C1\N=C(c2ccccc2)OC1=O	-	117	-	-	-	-
O=C(O)c1cc([N+](=O)[O-])ccc1NCc1ccccc1Cl	-	-	-	-	-	-
COC(=O)/C(C(C)=O)=C(/C=C/C=C/N(C)C)N(C)C	-	-	-	-	-	-
O=C1NC2(CCCCCC2)C(=O)N1Cc1c(F)cccc1Cl	-	.	-	-	-	-
O=C1/C(=C\c2ccco2)SC(=S)N1c1ccc(O)cc1	-	-	-	-	-	-
Cn1c(=O)c2c(nc(Oc3ccccc3Br)n2C)n(C)c1=O	-	.	-	.	.	.
Cc1[nH][nH]c(=O)c1C(c1ccc(-c2ccccc2C(=O)O)o1)c1c(C)[nH][nH]c1=O	-35	-	-	-	-	-
CCCc1nn2c(N)c(/C=C3\C=Nc4ccccc43)c(=O)nc2s1	-	-	-	-	-	-
O=C(O)c1cc([N+](=O)[O-])ccc1NCc1ccccn1	.	.	-	31	-	-
Cn1c(=O)c2[nH]c(N/N=C(/C#N)C(N)=O)nc2n(C)c1=O	-27	-	.	-	-	-
Cc1cccc(C(=O)Nc2cccc3cccnc23)c1	-	.	-	.	.	.
CCOc1cc(CNC2CCCC2)cc(Cl)c1OCc1ccc(F)cc1	-	-	-	-	-	-
